# A number with no mark means an inactive call. Calls of active or inactive are those of the source. Calls come from the whole dose curve; as a rule, active = well fitted curve in the direction sought with a large enough effect in the repeat runs; inconclusive = weak or mixed curves; inactive = flat fitted curve, though single readings scatter.
# Assay: qHTS assay to test for compound auto fluorescence at 460 nm (blue) in HepG2 cell free culture (AID 720685)
# Settings: Cell-free culture medium, blue autofluorescence 405/460 nm; series mostly up to 91.3 µM; fluorescence, % of fluorescent control: at the top concentration
# Source text: U.S. Tox21 Program National Center for Advancing Translational Sciences [NCATS] NIH Chemical Genomics Center [NCGC] U.S. Environmental Protection Agency [EPA] National Institutes of Environmental Health Sciences [NIEHS] National Toxicology Program [NTP] U.S. Food and Drug Administration [FDA] Tox21 Assay Overview: Compound auto fluorescence often interferes with screening of the compound library against various biological targets and signaling pathways. Some of these compounds may have fluorophoric properties. Such properties may interfere with the assay outputs resulting in false positives and/or negatives. To decrease such complications and ensure the compound activities are relevant in terms of biological response, the Tox21 10K compound library was screened for auto fluorescence. From the fluorophores used as reporter signals in our screening assays, the auto fluorescence equivalencies of compounds against three fluorophores have been evaluated: Triamterene, Fluorescein and Rose Bengal sodium for blue, green and red fluorescence, respectively. The fluorescence intensities were measured using Excitation/Emission wavelengths at 405/460nm, 485/535nm and 540/590nm for blue, green and red labels, respectively. This assay includes the blue fluorescence data.
# Tox21 Assay Protocol Summary: 5 uL of culture medium (MEM containing 10% FBS) per well was dispensed into black wall/clear bottom 1536-well plates using a Multidrop Combi Dispenser (ThermoFisher Scientific, Waltham, MA). After 23 nL compound or DMSO vehicle was transferred into assay plate by a pintool work station (Kalypsys, San Diego, CA), fluorescence intensities in the assay plates were measured by an Envision (PerkinElmer, Shelton, CT) plate reader using three labels for measuring blue, green and red fluorescence at […] 460, 535 and 590nm respectively.
# % is set by controls: 0 for no effect and ±100 for the full control effect.
SMILES,"fluorescence, % of fluorescent control",outcome
CCCCOP(=O)(O)OCCCC,-0.119%,–
CCCCc1ccc(O)cc1,-0.0235%,–
ClC(Cl)(Cl)C(Cl)(Cl)Cl,0.0726% [at 95.7 µM],–
CCOP(=S)(OCC)Oc1cc(-c2ccccc2)on1,-0.116%,–
c1cc[c]([Hg][c]2ccccc2)cc1,0.0008%,–
Nc1ccccc1Cl,-0.0294%,–
CCN(CC)C(=O)[C@@H]1C=C2c3cccc4[nH]cc(c34)C[C@H]2N(C)C1,–,inactive
CC(CC(C#N)(c1ccccc1)c1ccccc1)N(C)C (stereo not given),0.0117%,–
c1coc(-c2nc3ccccc3[nH]2)c1,1.11%,–
CCSC(=O)N(CC)C1CCCCC1,-0.182%,–
OC(c1ccc(F)cc1)(c1cncnc1)c1ccccc1Cl (stereo not given),-0.0063%,–
Oc1c(Cl)cccc1Cl,-0.0555%,–
CCS(=O)(=O)C(C)(C)S(=O)(=O)CC,0.0238% [at 46 µM],–
COP(=S)(OC)Oc1c(Cl)cc(C)cc1Cl,0.0119%,–
ClCCOCOCCCl,-0.11% [at 95.7 µM],–
CCN(Cc1ccc(Cl)nc1)/C(=C/[N+](=O)[O-])NC,-0.0073% [at 46 µM],–
OC(Cn1cncn1)(c1ccc(F)cc1)c1ccccc1F (stereo not given),0.0437%,–
C[N+](=O)[O-],0.0045%,–
CN(N=O)C(N)=O,0.053%,–
CC(C1CC1)C(O)(Cn1cncn1)c1ccc(Cl)cc1 (stereo not given),-0.0206%,–

SMILES,"fluorescence, % of fluorescent control",outcome
COC(C)(C)C,-0.0176%,–
N#CC(O)c1ccccc1 (stereo not given),-0.0107%,–
ClC(Cl)C(Cl)Cl,-0.0529%,–
CCC(Cl)[N+](=O)[O-] (stereo not given),-0.0401% [at 95.7 µM],–
[As]#[In],-0.115%,–
CCOC(=O)N(C)C(=O)CSP(=S)(OCC)OCC,0.0497%,–
CCN(CC)CCOC(=O)C(C)(c1ccccc1)c1ccccc1,-0.0199% [at 46 µM],–
C[C@H]1CCC[C@H](O)CCCCCc2cc(O)cc(O)c2C(=O)O1,–,inactive
CCCCOC(=O)c1ccccc1C(=O)O,-0.0759%,–
CNC(=O)N(C)c1nc2ccccc2s1,-0.0584%,–
CCCCc1c(C)nc(NCC)[nH]c1=O,0.0986%,–
CCCSP(=S)(OCC)Oc1ccc(Cl)cc1Cl (stereo not given),-0.0154%,–
CCCCP(CCCC)CCCC,0.0391%,–
ClCC(Cl)Cl,0.0331% [at 95.7 µM],–
CN1CCN(C(=O)O[C@H]2c3nccnc3C(=O)N2c2ccc(Cl)cn2)CC1,-0.052% [at 46 µM],–
NC1=NC(=O)C(c2ccccc2)O1 (stereo not given),-0.0061% [at 46 µM],–
CC(C)COP(=O)(OCC(C)C)OCC(C)C,-0.048%,–
CC(N)=S,-0.0688%,–
CC(COc1ccc(Oc2ccccc2)cc1)Oc1ccccn1 (stereo not given),0.0462%,–
COc1ccc2c(c1OC)CN1CCc3cc4c(cc3C1C2)OCO4 (stereo not given),-0.0388% [at 18.6 µM],–
